Results from PubChem BioAssay (NCATS).

molecular target: Catechol O-methyltransferase (Homo sapiens) (UniProt P21964); test: Confirmatory Screen for Target Class Profiling of Small Molecule Inhibitors of Methyltransferases (AID 1745852); details: MTase-Glo luminescence, SAH detection, recombinant enzyme; measured here: COMT max response; stronger effect = lower value
Sequence (P21964 whole entry, looked up): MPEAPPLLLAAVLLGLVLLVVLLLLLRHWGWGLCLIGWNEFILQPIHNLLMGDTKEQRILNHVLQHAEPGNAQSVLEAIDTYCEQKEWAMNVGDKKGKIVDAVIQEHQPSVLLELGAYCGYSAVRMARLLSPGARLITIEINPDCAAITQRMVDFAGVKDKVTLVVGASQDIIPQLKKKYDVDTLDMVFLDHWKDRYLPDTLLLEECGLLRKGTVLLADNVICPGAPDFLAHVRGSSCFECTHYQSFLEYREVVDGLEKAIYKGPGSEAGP

| Compound | activity |
| --- | --- |
| CCCS(=O)(=O)N1CCCC(Cn2c(C)nc3cccnc32)C1 (stereo not given) | 1.15% |
| COc1ccc(-c2nnn3c2nc(N2CCOCC2)c2ccccc23)cc1 | -38.9% |
| Cc1ccc(NC(=O)N2CCc3c(c4ccccc4n3CC3CC3)C2)cc1 | 6.89% |
| CC[C@H](C)NC(=O)c1sc(=S)n2c1[nH]c(=O)c1cc(Cl)ccc12 | -75.3% |
| Cc1cc(NS(=O)(=O)c2ccc3[nH]c(=O)[nH]c3c2)ccc1Br | 1.24% |
| CC(C)Cn1c(=O)c2ccccc2n2c(CCC(=O)N3CCN(c4ccccc4F)CC3)nnc12 | 2.07% |
| c1ccc(-c2cc3c(cn2)NCCN(Cc2ccccn2)C3)cc1 | 1.39% |
| CCN(CC)CCNC(=O)CCc1nnc2n(CCc3ccccc3)c(=O)c3ccccc3n12 | -2.93% |
| COc1ccc(S(=O)(=O)NC[C@H]2Cn3c(-c4ccc(Cl)cc4)cnc3CO2)cc1 | -8.66% |
| CC1CCN(CCCNC(=O)CCc2nnc3n(Cc4ccc(Cl)cc4)c(=O)c4ccccc4n23)CC1 | -7.96% |
| Cc1cccc(N2CCN(C(=O)CCc3nnc4n(CCC(C)C)c(=O)c5ccccc5n34)CC2)c1C | -0.369% |
| CCCC1c2cccn2CCN1C(=O)Nc1ccc(OC)cc1 (stereo not given) | -6.82% |
| COc1cccc(CN2CCCC3(CNc4ccccc4[S+](=O)([O-])N3)C2)c1 (stereo not given) | -4.83% |
| COc1ccccc1-c1[nH]nc2ncc(C(=O)N3CCN(Cc4ccccc4)CC3)nc12 | -51.3% |
| Cc1cnc(C2CCC2)n1C1CCN(C(=O)CCC2CCCC2)CC1 | -8.04% |
| Cc1cc(-c2cc3c(cn2)N(C)CCN(C)C3)ccn1 | 5.42% |
| O=[S+]1([O-])NC2(CCCN(Cc3c(F)cccc3Cl)C2)COc2ccccc21 (stereo not given) | -6.32% |
| Cc1noc(C)c1-c1cnc(Nc2ccncc2)c2c1CCO2 | 0.912% |
| CNc1cc(C2CC(NC(=O)COc3ccc(Cl)cc3C)C2)nc(N)n1 (stereo not given) | 7.09% |
| COc1ccccc1CNC(=O)C1(C)Cn2c(cc3ccccc32)C(=O)N1Cc1ccc(OC)c(OC)c1 (stereo not given) | 0% |

| Compound | activity |
| --- | --- |
| COc1cccc([S+](=O)([O-])N2CCC3(C2)N=C(c2cccnc2)C(=O)N3)c1 (stereo not given) | -6.05% |
| O=C(NCc1ccc2c(c1)OCO2)c1sc(=S)n2c1[nH]c(=O)c1ccc(Cl)cc12 | -88.3% |
| O=C(NCc1cccc(F)c1)c1nc2c(o1)CCN(CC1CCCC1)CC2 | 5.53% |
| COc1ccc(NC(=O)CCc2ccnc(N3CCCC3)c2)c(OC)c1 | -5.64% |
| Cc1cccc(N2CCN(C(=O)CCc3nnc4n(CC(C)C)c(=O)c5ccccc5n34)CC2)c1C | 4.82% |
| O=C(NCc1cccc(Cl)c1)c1sc(=S)n2c1[nH]c(=O)c1cc3c(cc12)OCO3 | -21.3% |
| Cc1ccc(NC(=O)CSc2nnc3n(CC(C)C)c(=O)c4ccccc4n23)cc1 | 1.84% |
| Cc1cnc(C2CC2)n1C1CCN(S(=O)(=O)c2ccc3c(c2)OCCO3)CC1 | -0.0283% |
| COc1ccccc1CC(=O)N1CCCc2ncc(C(=O)Nc3cccc(Cl)c3)cc21 | 2.46% |
| COC(=O)C(Cc1c[nH]c2ccccc12)NC(=O)c1ccccc1Br (stereo not given) | -2.16% |
| CCCn1c(=O)c2cc(F)ccc2n2c(SCc3c(F)cccc3Cl)nnc12 | 4.81% |
| COc1ccc(CCN2C(=O)c3cc4oc(C)cc4n3CC2(C)C(=O)NC2CCCCC2)cc1OC (stereo not given) | -7.54% |
| COc1ccc(OC)c2c1cc1n2CC(C)(C(=O)NC2CCCCC2)N(Cc2cccnc2)C1=O (stereo not given) | -8.96% |
| Cc1ccc(Cn2c(=O)c3ccccc3n3c(CCC(=O)NCCCN4CCN(C)CC4)nnc23)cc1 | -2.75% |
| CN1CCN(c2ncnc3sc4c(c23)CCNC4)CC1 | -1.43% |
| COc1ccc(C2CC(=O)c3cc(-c4nc(-c5cccc([N+](=O)[O-])c5)cs4)c(=O)n(-c4ccccc4N)c3C2)cc1 (stereo not given) | -0.514% |
| CCCC1c2cccn2CCN1C(=O)Nc1ccc(F)cc1F (stereo not given) | -4.42% |
| O=C(Cc1ccsc1)Nc1ccc2c(N3CCCC3)ncnc2c1 | 0.696% |
| CCCC1c2cccn2CCN1C(=O)Nc1ccc(C)cc1Cl (stereo not given) | 0.596% |
| COc1ccc(OC)c2c1cc1n2CC(C)(C(=O)NC2CCCCC2)N(Cc2ccccn2)C1=O (stereo not given) | -7.35% |
